Active and inactive are the calls of the source. Entries that show only a call come without a potency. The call rests on the fitted dose curve; in most records, active means well fitted curve in the direction sought with a large enough effect in the repeat runs; inconclusive means weak or mixed curves; inactive means flat fitted curve, though single readings scatter.
Test: qHTS assay to test for compound auto fluorescence at 535 nm (green) in HepG2 cells (AID 720675)
Conditions: green autofluorescence 485/535 nm, 1 h; series mostly up to 46 µM

Structure (SMILES) | Potency
CN1CC[C@H](c2c(O)cc(O)c3c(=O)cc(-c4ccccc4Cl)oc23)[C@H](O)C1 | inactive
c1ccc2occc2c1 | inactive
CC(C)Cc1ccc([C@H](C)C(=O)O)cc1 | inactive
CC[N+](CC)(CC)CCC(O)(c1ccccc1)C1CCCCC1 (stereo not given) | inactive
O=C1C2CC3CC1CC(O)(C3)C2 | inactive
Cc1c(N)nc([C@H](CC(N)=O)NC[C@H](N)C(N)=O)nc1C(=O)N[C@H](C(=O)N[C@H](C)[C@@H](O)[C@H](C)C(=O)N[C@H](C(=O)NCCc1nc(-c2nc(C(=O)NCCCCN=C(N)N)cs2)cs1)[C@@H](C)O)[C@@H](O[C@@H]1O[C@@H](CO)[C@@H](O)[C@H](O)[C@@H]1O[C@H]1O[C@H](CO)[C@@H](O)[C@H](OC(N)=O)[C@@H]1O)c1cnc[nH]1 | inactive
CC[C@@]1([C@@H]2O[C@@H]([C@H]3O[C@@](O)(CO)[C@H](C)C[C@@H]3C)C[C@@H]2C)CC[C@H]([C@]2(C)CC[C@]3(C[C@H](O)[C@@H](C)[C@@H]([C@@H](C)[C@@H](OC)[C@H](C)C(=O)O)O3)O2)O1 (stereo in doubt) | inactive
O=C1c2ccccc2-c2n[nH]c3cccc1c23 | inactive
CO/N=C(\C(=O)N[C@@H]1C(=O)N2C(C(=O)O)=C(C[N+]3(C)CCCC3)CS[C@H]12)c1csc(N)n1 | inactive
CC(C)(C)c1ccc2c(S(=O)(=O)O)c(C(C)(C)C)ccc2c1 | inactive
O=C1CCCCCCCCCCCCCC1 | inactive
C=C1C(CCl)(CCl)C2(Cl)C(Cl)C(Cl)C1(Cl)C2(Cl)Cl (stereo not given) | inactive
CN(C[C@@H](CC[N+]12CCC(C3CCCCC3)(CC1)CC2)c1ccc(Cl)c(Cl)c1)C(=O)c1cc(C(F)(F)F)cc(C(F)(F)F)c1 | inactive
CCOc1ccc([N+](=O)[O-])cc1 | inactive
Cc1cc(CC(C)CC(C)(C)C)n(O)c(=O)c1 (stereo not given) (tested in a mixture with another compound) | inactive
O=C(Nc1ccccc1)c1cc(Cl)ccc1O | inactive
N[C@H](CO)C(=O)O | inactive
CC[C@@H](C)[C@H](N)C(=O)O | inactive
CC(C)c1ccc2sc3ccccc3c(=O)c2c1 | inactive
CC(=O)N[C@@H](C=O)[C@H](O)[C@H](O)[C@@H](O)CO | inactive
COc1c(Br)cc(Br)c(C)c1Br | inactive
Cc1ccc2nc(-c3ccc(N)cc3)sc2c1S(=O)(=O)O | inactive
CN[C@H](CC(C)C)C(=O)N[C@H]1C(=O)N[C@@H](CC(N)=O)C(=O)N[C@H]2C(=O)N[C@H]3C(=O)N[C@H](C(=O)N[C@@H](C(=O)O)c4cc(O)cc(O)c4-c4cc3ccc4O)[C@H](O)c3ccc(c(Cl)c3)Oc3cc2cc(c3O[C@@H]2O[C@H](CO)[C@@H](O)[C@H](O)[C@H]2O[C@H]2C[C@](C)(N)C(O)[C@H](C)O2)Oc2ccc(cc2Cl)[C@H]1O (stereo not given in full) | inactive
O=C(Cn1cnnn1)N[C@@H]1C(=O)N2C(C(=O)O)=C(CSc3nncs3)CS[C@H]12 | inactive
Oc1ccc(Cl)cc1C1CCCC1 | inactive
CN=C(N)NCCC[C@H](N)C(=O)O | inactive
CCSCC | inactive
c1ccc2cc3c4ccccc4c4ccccc4c3cc2c1 | inactive
Cc1cc(F)ccc1-c1cc(N2CC[C@@H](O)[C@H]2CO)ncc1N(C)C(=O)C(C)(C)c1cc(C(F)(F)F)cc(C(F)(F)F)c1 | inactive
CC(CNC(=O)c1cccnc1)NC(=O)c1cccnc1 (stereo not given) | inactive
